Drawing on ChEMBL document CHEMBL3433997, “St. Jude Leishmania screening dataset” (2016), this text covers inhibition for 40 compounds.

Each structure is given as a SMILES string.

For one assay, the target named is Solute carrier family 2, facilitated glucose transporter member 1 (Homo sapiens) (UniProt P11166). Put plainly: ST_JUDE_LEISH: Cytotoxicity at 2uM final concentration against transgenic Leishmania Mexicana promastigotes LmGLUT1 that are glucose transport deficient and complemented with the human glucose transporter GLUT1. Activity is measured by DNA content using SYBR green in vitro. The format is functional.
Solute carrier family 2, facilitated glucose transporter member 1 (Homo sapiens), sequence (P11166 whole entry): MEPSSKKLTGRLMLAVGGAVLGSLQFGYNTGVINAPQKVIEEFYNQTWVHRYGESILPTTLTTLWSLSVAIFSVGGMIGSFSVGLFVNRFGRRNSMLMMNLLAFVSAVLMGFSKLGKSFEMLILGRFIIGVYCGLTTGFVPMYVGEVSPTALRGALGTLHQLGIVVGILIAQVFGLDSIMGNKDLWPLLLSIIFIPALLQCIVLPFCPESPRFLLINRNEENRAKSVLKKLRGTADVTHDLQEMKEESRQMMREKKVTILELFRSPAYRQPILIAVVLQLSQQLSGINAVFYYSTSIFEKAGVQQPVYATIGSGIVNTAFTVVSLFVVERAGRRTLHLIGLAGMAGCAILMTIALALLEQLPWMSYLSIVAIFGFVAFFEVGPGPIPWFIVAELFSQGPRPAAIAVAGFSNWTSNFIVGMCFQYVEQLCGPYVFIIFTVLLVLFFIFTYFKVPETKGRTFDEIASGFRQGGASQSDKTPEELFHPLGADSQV
With `OCCNc1nc(Nc2ccc(F)cc2)nc2ccccc12`, the inhibition (usually the drop in the measured response relative to a control, in per cent) amounted to 3.51%.

In the case of `Cc1ccc(CN2CCN(CC(O)COc3ccc4c(c3)CCC4)CC2)cc1` (stereo not given), the inhibition was -0.73%.

Consider `CCOC(=O)c1ccc(NC(=O)N[C@@H](Cc2ccc(O)cc2)C(=O)NC2CCN(Cc3ccc4c(c3)OCO4)CC2)cc1`, for which the inhibition was determined as 0.57%.

In the case of `c1ccc2sc(-c3csc(Nc4ccncc4)n3)nc2c1`, the inhibition is -1.14%.

Turning to `O=C(COc1ccccc1)Nn1cnc2ccccc21`, the inhibition came to 3.76%.

In the case of `Cc1ccc(NC(=O)c2ccc(N3CCN(c4ccncc4)CC3)cc2)cc1F`, the inhibition came out at 68%.

In the case of `CC(=O)Nc1sc(C)c(C)c1CN1CCc2ccccc2C1`, the inhibition is -0.17%.

`CCNc1cc(C)nc(Nc2ccc(F)cc2)n1`: the inhibition worked out at 22.3%.

As to `CC(C)(C)Oc1ccc(CC2NC3(C(=O)N(Cc4ccc(C(C)(C)C)cc4)c4ccccc43)C3C(=O)N(c4ccc(Br)cc4)C(=O)C23)cc1` (stereo not given), the inhibition was -1.37%.

Take `N#Cc1cccc(NC(=O)Nc2ccc(-c3csc(-c4nc5ccccc5[nH]4)c3)cc2)c1`: the inhibition is 7.99%.

Regarding `CCNc1cc(C(=O)N[C@@H](Cc2ccccc2)[C@H](O)CN[C@H](C)C(C)(C)C)cc(N2CCCCS2(=O)=O)c1`, the inhibition was 2.2%.

With `CNC(=O)NC1CCN(Cc2c(-c3cccs3)nc3ccccc3c2C(=O)N[C@@H](C)C2CCCCC2)CC1`, the inhibition is -1.53%.

As for `CN(C)S(=O)(=O)c1ccc(C(=O)N(c2nc(-c3ccccc3)cs2)C2CCCCC2)cc1`, the inhibition is 3.2%.

Turning to `CCCCCCCC(=O)N[C@@H](Cc1ccccc1)C(=O)N[C@H](C(=O)O)C(C)C`, the inhibition was 2.54%.

`c1cc(CN2CCC(CCN3CCCCC3)CC2)cc(-c2csc(-c3nc4ccccc4[nH]3)c2)c1`: the inhibition came out at 7.93%.

For `NCCNc1ccnc2cc(Cl)ccc12`, the inhibition worked out at 0.54%.

Consider `CC(=O)Nc1nc(C(=O)Nc2ccc(-c3ccc(-c4nc5ccccc5[nH]4)cc3)cc2)cs1`, for which the inhibition stood at 4.03%.

Consider `CCCCCCCc1c(C)nc2cc(OC)ccc2c1O`, for which the inhibition turned out to be 7.36%.

As to `CN(C)CCN(Cc1ccccc1-c1ccc(CNCCc2ccccc2)cc1)C(=O)NC1CCCCC1`, the inhibition was 3.67%.

`CN1CCN(c2ccnc3cc4ccccc4cc23)CC1`: the inhibition is -3.09%.

Regarding `O=C(Nc1ccc(Cl)cc1)Nc1cccc(-c2ccc(-c3nc4cc(F)ccc4[nH]3)cc2)c1`, the inhibition was found to be 6.12%.

Turning to `O=S(=O)(Nc1cccc(CCN2CCC(N3CCCCC3)CC2)c1)c1ccc2c(c1)OCCO2`, the inhibition came to 1.3%.

In the case of `COc1cc2nc(NCCc3cccc(Cl)c3)nc(NCc3ccccc3)c2cc1OC`, the inhibition amounted to 5.15%.

With `CCC1=C(CC2NCCc3cc(OC)c(OC)cc32)CC2c3cc(OC)c(OC)cc3CCN2C1` (stereo not given), the inhibition is 87.8%.

Take `CCCCCCNCc1c(O)ccc2c(CNCCCCCC)c(O)ccc12`: the inhibition is -0.62%.

For `Cc1ccnc(NC(c2cccc(OCc3ccccc3)c2)c2ccc3cccnc3c2O)c1` (stereo not given), the inhibition came out at 0.07%.

Regarding `COc1ccc2nccc(NCC3(O)CCN(CCc4ccc5c(c4)OCCO5)CC3)c2n1`, the inhibition was 4.99%.

As to `O=C(c1ccc(-c2cccc(-c3nc4cc(C(F)(F)F)ccc4[nH]3)c2)cc1)N1CCCCC1CN1CCC(O)C1` (stereo not given), the inhibition was -0.47%.

For the compound `O=S(=O)(Nc1cccc(CCN2CCC(N3CCCCC3)CC2)c1)c1ccc(Oc2ccccc2)nc1`, the inhibition is 3.37%.

On to `CC(=O)NCCNCc1cccc(C(=O)NCc2cccc(C(F)(F)F)c2)c1`, for which the inhibition came to 3.26%.

As to `Nc1nc(N)c2c(CCc3ccc4ccccc4c3)cccc2n1`, the inhibition was found to be 3.27%.

In the case of `O=c1cc(NCCCNCc2scc(I)c2I)[nH]c2ccccc12`, the inhibition is 4.34%.

With `Nc1c(Cl)cc(C(O)CNCCCCCCOCCc2ccc(O)cc2)cc1Cl` (stereo not given), the inhibition is -0.61%.

Take `Nc1nc(N)c2cc(NS(=O)(=O)c3ccc(-c4ccccc4)cc3)ccc2n1`: the inhibition turned out to be 4.33%.

Turning to `COc1ccc2nccc([C@@H](O)CN3CCC(NC/C=C/c4cccnc4)CC3)c2c1`, the inhibition worked out at 1.71%.

Consider `COc1ccc2nccc([C@@H](O)CN3CCC(NCc4ccc5scnc5c4)CC3)c2c1`, for which the inhibition stood at 3.81%.

In the case of `O=C(/C=C/c1ccc(Cl)cc1)NCCCCCN1CCC(c2c[nH]c3ccccc23)CC1`, the inhibition was 3.62%.

Consider `CCc1ccc(C2=Nn3c(nnc3-c3cccs3)SC2)cc1`, for which the inhibition stood at 2.35%.

For `COc1ccc2ncc(F)c(CCN3CC(O)C(CNCc4ccc(F)cc4)C3)c2n1` (stereo not given), the inhibition turned out to be 3.37%.

Regarding `Cc1cc2nc(-c3ccc(C(=O)NC4CCN(Cc5ccccc5)CC4)cc3)[nH]c2cc1C`, the inhibition was 14.1%.

For the next assay, the target named is Hexose transporter 1 (Plasmodium falciparum) (UniProt O97467). Put plainly: ST_JUDE_LEISH: Cytotoxicity at 2uM final concentration against transgenic Leishmania Mexicana promastigotes LmPfHT that are glucose transport deficient and complemented with the Plasmodium falciparum hexose transporter. Activity is measured by DNA content using SYBR green in vitro. The format is functional.
As for `OCCNc1nc(Nc2ccc(F)cc2)nc2ccccc12`, the inhibition is 3.35%.

In the case of `Cc1ccc(CN2CCN(CC(O)COc3ccc4c(c3)CCC4)CC2)cc1` (stereo not given), the inhibition came out at 0.88%.

On to `CCOC(=O)c1ccc(NC(=O)N[C@@H](Cc2ccc(O)cc2)C(=O)NC2CCN(Cc3ccc4c(c3)OCO4)CC2)cc1`, for which the inhibition is 2.47%.

For `c1ccc2sc(-c3csc(Nc4ccncc4)n3)nc2c1`, the inhibition is 1.09%.

Regarding `O=C(COc1ccccc1)Nn1cnc2ccccc21`, the inhibition was found to be 0.83%.

For `Cc1ccc(NC(=O)c2ccc(N3CCN(c4ccncc4)CC3)cc2)cc1F`, the inhibition was 74.7%.

With `CC(=O)Nc1sc(C)c(C)c1CN1CCc2ccccc2C1`, the inhibition was 0.49%.

For the compound `CCNc1cc(C)nc(Nc2ccc(F)cc2)n1`, the inhibition was determined as 11.9%.

Regarding `CC(C)(C)Oc1ccc(CC2NC3(C(=O)N(Cc4ccc(C(C)(C)C)cc4)c4ccccc43)C3C(=O)N(c4ccc(Br)cc4)C(=O)C23)cc1` (stereo not given), the inhibition amounted to 3%.

Consider `N#Cc1cccc(NC(=O)Nc2ccc(-c3csc(-c4nc5ccccc5[nH]4)c3)cc2)c1`, for which the inhibition was found to be 9.33%.

For `CCNc1cc(C(=O)N[C@@H](Cc2ccccc2)[C@H](O)CN[C@H](C)C(C)(C)C)cc(N2CCCCS2(=O)=O)c1`, the inhibition came out at 1.95%.

In the case of `CNC(=O)NC1CCN(Cc2c(-c3cccs3)nc3ccccc3c2C(=O)N[C@@H](C)C2CCCCC2)CC1`, the inhibition was found to be 0.94%.

For the compound `CN(C)S(=O)(=O)c1ccc(C(=O)N(c2nc(-c3ccccc3)cs2)C2CCCCC2)cc1`, the inhibition came to 3.31%.

Regarding `CCCCCCCC(=O)N[C@@H](Cc1ccccc1)C(=O)N[C@H](C(=O)O)C(C)C`, the inhibition amounted to 1.23%.

For the compound `c1cc(CN2CCC(CCN3CCCCC3)CC2)cc(-c2csc(-c3nc4ccccc4[nH]3)c2)c1`, the inhibition was 8.75%.

On to `NCCNc1ccnc2cc(Cl)ccc12`, for which the inhibition was found to be 1.61%.

For `CC(=O)Nc1nc(C(=O)Nc2ccc(-c3ccc(-c4nc5ccccc5[nH]4)cc3)cc2)cs1`, the inhibition is 2.54%.

With `CCCCCCCc1c(C)nc2cc(OC)ccc2c1O`, the inhibition amounted to 9.59%.

For the compound `CN(C)CCN(Cc1ccccc1-c1ccc(CNCCc2ccccc2)cc1)C(=O)NC1CCCCC1`, the inhibition is 3.66%.

For `CN1CCN(c2ccnc3cc4ccccc4cc23)CC1`, the inhibition is -3.08%.

For the compound `O=C(Nc1ccc(Cl)cc1)Nc1cccc(-c2ccc(-c3nc4cc(F)ccc4[nH]3)cc2)c1`, the inhibition worked out at 1.78%.

Turning to `O=S(=O)(Nc1cccc(CCN2CCC(N3CCCCC3)CC2)c1)c1ccc2c(c1)OCCO2`, the inhibition was 4.23%.

For `COc1cc2nc(NCCc3cccc(Cl)c3)nc(NCc3ccccc3)c2cc1OC`, the inhibition is 6.21%.

For the compound `CCC1=C(CC2NCCc3cc(OC)c(OC)cc32)CC2c3cc(OC)c(OC)cc3CCN2C1` (stereo not given), the inhibition was determined as 92.4%.

With `CCCCCCNCc1c(O)ccc2c(CNCCCCCC)c(O)ccc12`, the inhibition was -0.78%.

Take `Cc1ccnc(NC(c2cccc(OCc3ccccc3)c2)c2ccc3cccnc3c2O)c1` (stereo not given): the inhibition was 1.21%.

`COc1ccc2nccc(NCC3(O)CCN(CCc4ccc5c(c4)OCCO5)CC3)c2n1`: the inhibition was 4.58%.

Take `O=C(c1ccc(-c2cccc(-c3nc4cc(C(F)(F)F)ccc4[nH]3)c2)cc1)N1CCCCC1CN1CCC(O)C1` (stereo not given): the inhibition was found to be 0.38%.

`O=S(=O)(Nc1cccc(CCN2CCC(N3CCCCC3)CC2)c1)c1ccc(Oc2ccccc2)nc1`: the inhibition turned out to be 4.85%.

Consider `CC(=O)NCCNCc1cccc(C(=O)NCc2cccc(C(F)(F)F)c2)c1`, for which the inhibition was determined as 5.92%.

Turning to `Nc1nc(N)c2c(CCc3ccc4ccccc4c3)cccc2n1`, the inhibition was 1.63%.

On to `O=c1cc(NCCCNCc2scc(I)c2I)[nH]c2ccccc12`, for which the inhibition came out at 5.49%.

For the compound `Nc1c(Cl)cc(C(O)CNCCCCCCOCCc2ccc(O)cc2)cc1Cl` (stereo not given), the inhibition is -1.55%.

For `Nc1nc(N)c2cc(NS(=O)(=O)c3ccc(-c4ccccc4)cc3)ccc2n1`, the inhibition is 3.47%.

As for `COc1ccc2nccc([C@@H](O)CN3CCC(NC/C=C/c4cccnc4)CC3)c2c1`, the inhibition is 2.98%.

As for `COc1ccc2nccc([C@@H](O)CN3CCC(NCc4ccc5scnc5c4)CC3)c2c1`, the inhibition was determined as 2.6%.

Consider `O=C(/C=C/c1ccc(Cl)cc1)NCCCCCN1CCC(c2c[nH]c3ccccc23)CC1`, for which the inhibition came to 3.59%.

As to `CCc1ccc(C2=Nn3c(nnc3-c3cccs3)SC2)cc1`, the inhibition is 1.1%.

`COc1ccc2ncc(F)c(CCN3CC(O)C(CNCc4ccc(F)cc4)C3)c2n1` (stereo not given): the inhibition worked out at 3.9%.

Regarding `Cc1cc2nc(-c3ccc(C(=O)NC4CCN(Cc5ccccc5)CC4)cc3)[nH]c2cc1C`, the inhibition was 12.9%.
